Results filed as inconclusive are left out. The source made the active and inactive calls. Calls follow the shape of the dose curve; as a rule, active = well fitted inhibition curve with a large enough effect; inconclusive = small, poorly fitted or top-dose-only effect; inactive = flat fitted curve, though single readings scatter.
Assay: Confirmatory Assay for General miRNAs Modulators and/or Inhibitors/Activators of miR-21: second round cherrypicks
Details: HeLa miR-21 FLuc reporter, luciferase luminescence, 48 h
Description: MLPCN Grant: 1 R21 NS059478-01 Assay Provider: Qihong Huang, The Wistar Institute NCGC Assay Overview: MicroRNAs (miRNAs) are endogenously encoded small (~20-25 nucleotides), nonprotein-coding RNAs that are involved in post-transcriptional repression of target messenger RNAs (mRNAs) (Le and Hannon, 2004). Estimated to be involved in the regulation of 30% of all protein-coding mRNAs (Filipowicz et al., 2008), miRNAs play a significant role in many biological processes including cellular differentiation and tissue development (Ghildiyal and Zamore, 2009).
NCGC Assay Protocol Summary: Reagents: HeLa cells stably expressing firefly luciferase (FLuc) under the control of a CMV promoter (upstream) and a miR-21 binding sequence directly downstream of the gene. These cells endogenously express miR-21. Control compounds used were compound C3 (provided by collaborator), N6-phenyladenosine (MP Biomedicals, 0215379625), and DMSO. Assay Summary: 6uL of HeLa miR-21-FLuc cells in assay buffer (DMEM, Invitrogen #21063-029; 10% FBS, HyClone #SH30071.03) were dispensed at 2000cells/well (3.3 x 10^5 cells/mL) into Greiner solid-white TC-treated 1536-well plates using a Multidrop Combi (Thermo Fisher Scientific). […] After a 15 minute incubation to allow for cell lysis, luciferase activity was measured using a ViewLux CCD imager (PerkinElmer), with an average exposure time of 2-12 seconds. […]

O=c1c2ccccc2nc(Cc2ccccc2)n1-c1ccccc1
Potency: 14.2 µM (active)
